Among all 16,000 compounds or so, about 5,700 (36%) were called active. Another 24% or so got no clear call; they are omitted. Calls follow the shape of the dose curve; as a rule, active = well fitted curve in the direction sought with a large enough effect; inconclusive = small, poorly fitted or top-dose-only effect, or effect the other way; inactive = no such curve, though single readings can be large or run the other way. The list shows a part of the results.

One may read the AC50 as the midpoint of the concentration-response curve, whichever way the signal moves.
% is scaled to controls: 0 for no effect and ±100 for the full control effect.

In this experiment the target is Cytochrome P450 1A2 (Homo sapiens) (UniProt P05177). Put plainly: Cytochrome panel assay with activity outcomes. To be noted: recombinant CYP, pro-luciferin dealkylation, luminescence, p450-cyp1a2; series mostly up to 57.1 µM.
Sequence of Cytochrome P450 1A2 (Homo sapiens) (P05177 whole entry, looked up): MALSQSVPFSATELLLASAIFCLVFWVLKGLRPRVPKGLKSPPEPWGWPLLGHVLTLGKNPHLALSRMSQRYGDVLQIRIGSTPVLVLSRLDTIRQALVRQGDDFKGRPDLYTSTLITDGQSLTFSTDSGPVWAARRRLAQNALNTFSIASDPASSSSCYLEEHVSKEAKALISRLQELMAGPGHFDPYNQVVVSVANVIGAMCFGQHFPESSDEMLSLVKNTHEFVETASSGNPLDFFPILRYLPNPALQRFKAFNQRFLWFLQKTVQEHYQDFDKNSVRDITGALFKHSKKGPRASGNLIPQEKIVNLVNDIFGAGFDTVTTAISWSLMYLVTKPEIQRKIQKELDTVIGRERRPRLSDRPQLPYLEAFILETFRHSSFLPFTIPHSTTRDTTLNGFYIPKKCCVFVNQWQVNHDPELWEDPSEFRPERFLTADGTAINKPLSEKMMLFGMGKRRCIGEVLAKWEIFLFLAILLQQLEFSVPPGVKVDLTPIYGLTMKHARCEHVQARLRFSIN
Consider `CC1=NN(c2ccc(C)cc2C)C(=O)C1C(c1ccccc1)C1C(=O)N(c2ccc(C)cc2C)N=C1C` (centres undefined), for which the AC50 result is “inactive”.

Turning to `CCOC(=O)c1c(C(C)(C)C)oc2ccc(O)cc12`, the AC50 is 0.251 µM (active).

For `O=C(O)CNC(=O)[C@@H](CS)Cc1ccccc1`, the AC50 entry was “inactive”.

As to `O=C(NC(C(=O)c1ccccc1)n1cnccc1=O)c1ccccc1` (centres undefined), the AC50 entry was “inactive”.

Consider `O=C(N/N=C/c1ccc(Cl)cc1)Nc1ccccc1`, for which the AC50 was 10 µM (active).

Take `COc1ccc(NC(=O)N2CCCC3(CCN(C(=O)c4c(C)noc4C)CC3)C2)cc1`: the AC50 result is “inactive”.

Regarding `COc1ccc(CNc2nc(-c3c(C)noc3C)nc3ccccc23)c(OC)c1`, the AC50 was 0.794 µM (active).

With `O=C(NCC1COc2ccccc2O1)C1CCN(S(=O)(=O)c2cccc3nsnc23)CC1` (centres undefined), the AC50 entry was “inactive”.

With `CNC[C@H](O)[C@H](O)[C@H](O)[C@H](O)CO`, the AC50 result is “inactive”.

As for `Cc1cccc(NC(=O)c2ccc([N+](=O)[O-])o2)n1`, the AC50 was 5.01 µM (active).

As for `COc1ccccc1NC(=O)c1sc2ncn(Cc3ccccc3C)c(=O)c2c1C`, the AC50 was 3.16 µM (active).

As to `CCS(=O)(=O)c1ccc2c(c1)N(S(C)(=O)=O)CC(C(=O)NCCOC)O2` (centres undefined), the AC50 entry is “inactive”.

`CC(C)NC(=O)N1CC2(CCN(C(=O)c3ccco3)CC2)C1`: the AC50 entry is “inactive”.

With `O=C(c1ccco1)N1CCC2(CC1)CN(Cc1cc(C(F)(F)F)cc(C(F)(F)F)c1)C2`, the AC50 entry was “inactive”.

Regarding `Cc1cc(C)nc(NN2C(=O)/C(=C/c3ccccc3)SC2=S)n1`, the AC50 entry was “inactive”.

`NC(N)=N/N=C(/c1ccccc1)c1ccc(O)cc1O`: the AC50 is 3.16 µM (active).

As for `COc1ccc(NC(=O)C(c2ccc(OC)cc2)N(C)C(=O)CNC(C)=O)cc1` (centres undefined), the AC50 result is “inactive”.

`Cc1c(-c2ccc(O)cc2)nn(-c2ccc(O)cc2)c1-c1ccc(OCCN2CCCCC2)cc1`: the AC50 was 12.6 µM (active).

Turning to `CCN1C(=O)/C(=C2\SC(=S)N(CCCOC)C2=O)c2ccccc21`, the concentration at half-maximal activity (AC50) is 1.58 µM (active).

`CCn1c(CCNC(=O)c2ccccc2Cl)n[nH]c1=S`: the AC50 entry was “inactive”.

For `c1cncc(CNc2ncn[nH]2)c1`, the activity, negative = inhibition was -7.88% [at 11.4 µM] (inactive).

Turning to `Cc1cccc(C(=O)N2CCC(c3nc(-c4ccc(S(=O)(=O)N5CCOCC5)cc4)no3)CC2)c1`, the AC50 entry is “inactive”.

In the case of `Cc1cccc(Nc2cc(Cl)nc(SCC(=O)O)n2)c1C`, the AC50 entry is “inactive”.

For the molecule `CN(c1ccccc1)c1ccc(/C=c2\s/c(=C(/C#N)C(=O)C(C)(C)C)n(Cc3ccco3)c2=O)cc1`, the AC50 entry was “inactive”.

As for `O=C(NCc1cccc(C(F)(F)F)c1)c1cc(Cl)cc(Cl)c1`, the AC50 is 12.6 µM (active).

On to `O=C(NNS(=O)(=O)c1cc(Cl)cc(Cl)c1)c1sccc1-n1cccc1`, for which the AC50 was 2 µM (active).

In the case of `CS(=O)(=O)Nc1cccc(-c2cncnc2Nc2ccccc2)c1`, the AC50 is 5.01 µM (active).

Regarding `Oc1ccc2ccccc2c1/C=C\c1ccc2c(Br)cc(Br)c(O)c2n1`, the AC50 was 3.98 µM (active).

In the case of `COc1ccccc1CCn1c(=O)c(-c2cccc(Cl)c2)nc2cncnc21`, the AC50 was 0.316 µM (active).

With `C[C@]12CC3CC(N)(C1)C[C@@](C)(C3)C2`, the AC50 entry is “inactive”.

Regarding `O=C(Nc1ccc(N=Nc2ccccc2)cc1)c1ccc(Cl)cc1Cl`, the AC50 entry is “inactive”.

Consider `CC(C)=NOCc1ccc(-c2cn([C@@H]3COC[C@@H]3O)nn2)cc1`, for which the activity, negative = inhibition is -5.29% [at 11.4 µM] (inactive).

Regarding `COc1ccc(-c2nnc3n2N=C(C)CS3)cc1`, the AC50 was 1.41 µM (active).

Consider `Cc1cccc(CNc2ncncc2-c2cccc(NS(C)(=O)=O)c2)c1`, for which the half-maximal activity concentration (AC50) is 12.6 µM (active).

In the case of `CNc1nc(-c2c(C)noc2C)nc2ccccc12`, the AC50 was 0.0501 µM (active).

`Cn1cccc1C(=O)N1CCC2(CC1)CN(Cc1ccc(C#N)cc1)C2`: the AC50 entry is “inactive”.

As to `CC(Cc1ccccc1)C(=O)NCc1ccccn1` (centres undefined), the AC50 was 15.8 µM (active).

On to `C/C(CCN1CCc2nc(-c3ccccc3)c(-c3ccccc3)cc2C1)=N\OC[C@@H](O)COCc1ccco1`, for which the activity, negative = inhibition was -6.41% [at 11.4 µM] (inactive).

In the case of `CCOC(=O)Nc1ccc(C(=O)Oc2ccccc2)c(O)c1`, the AC50 is 3.16 µM (active).

Regarding `O=C(CNCCO)N1CCc2ccccc21`, the AC50 result is “inactive”.

For the molecule `O=C(Nc1cc(-c2nc3ccccc3s2)ccc1Cl)c1ccc2c(c1)OCO2`, the AC50 was 1.41 µM (active).

In the case of `N#Cc1ccc(-c2ccc(F)cc2)nc1Oc1ccc(Cl)c(Cl)c1`, the AC50 is 1 µM (active).

As to `Cc1ccc(C(=O)O/N=C\c2ccc(N3CCCCC3)c([N+](=O)[O-])c2)cc1`, the AC50 was 0.251 µM (active).

As for `C[C@@H](C(=O)O)c1ccc(C(=O)c2cccs2)cc1`, the AC50 result is “inactive”.

Consider `Cc1cc2nc(CCN(C(=S)NCC(C)C)C3CCCC3)[nH]c2cc1C`, for which the AC50 was 3.16 µM (active).

On to `COc1ccc(-n2c(=S)[nH]c3cc(C(=O)NCCCN4CCCC4=O)ccc3c2=O)cc1`, for which the AC50 was 25.1 µM (active).

On to `C/C(=N/NS(=O)(=O)c1ccc(C)cc1)c1cccc(NC(=O)c2cccc(Cl)c2)c1`, for which the AC50 is 14.1 µM (active).

For `CCN1C(=O)[C@H]2[C@H]3[C@H](O)[C@H](O)C/C(=N/NC(=O)OCc4ccccc4)[C@@H]3CC[C@@H]2C1=O`, the activity, negative = inhibition is -2.34% [at 11.4 µM] (inactive).

As to `NS(=O)(=O)c1ccc(NS(=O)(=O)c2ccc(NC(=O)c3ccc(-c4ccccc4)cc3)cc2)cc1`, the AC50 result was “inactive”.

In the case of `COc1ccc(CCNC(=O)CCN2C(=O)COc3ccc(C)cc32)cc1OC`, the AC50 entry is “inactive”.

For the molecule `Cc1ccccc1S(=O)(=O)c1c(C)cc(-c2ccccc2)[nH]c1=O`, the AC50 result was “inactive”.

Consider `Cn1ncc(Cl)c1C(=O)Nc1cccnc1`, for which the AC50 was 3.55 µM (active).

For the molecule `O=C(c1cnccn1)N1CCC2(CC1)CN(c1ccccc1)C2`, the AC50 result was “inactive”.

In the case of `CO[C@@H]1/C=C\O[C@]2(C)Oc3c(C)c(O)c4c(O)c(cc(O)c4c3C2=O)NC(=O)/C(C)=C\C=C/[C@H](C)[C@@H](O)[C@H](C)[C@H](O)[C@H](C)[C@H](OC(C)=O)[C@@H]1C`, the activity, negative = inhibition is -9.97% [at 11.4 µM] (inactive).

`O=C(Cc1ccc2c(c1)CCCC2)Nc1ccccc1Br`: the AC50 was 11.2 µM (active).

Consider `O=C(O)c1cc2c(o1)CCC/C2=N\O`, for which the AC50 entry is “inactive”.

As for `COc1ccc2nc3c(c([Si](C)(C)C(C)(C)C)c2c1)Cn1c-3cccc1=O`, the AC50 is 0.794 µM (active).

Consider `COc1ccc(NC(=O)N2CCC3(CC2)CCN(S(C)(=O)=O)CC3)cc1`, for which the AC50 result is “inactive”.

Regarding `CS(=O)(=O)Nc1cccc(-c2cncnc2-n2ccnc2)c1`, the AC50 was 15.8 µM (active).

Regarding `CC(=O)Nc1sc2c(c1C(N)=O)CCCC2`, the AC50 was 3.16 µM (active).

Turning to `CC1(C)CC(=O)c2c(Cc3ccccc3)n[nH]c2C1`, the AC50 entry was “inactive”.

`COc1cccc(N(CC(=O)Nc2cccc(C(C)=O)c2)S(C)(=O)=O)c1`: the AC50 result was “inactive”.

On to `Cc1nc2ccccc2nc1SCC(=O)N1CCC(C)CC1`, for which the AC50 is 3.55 µM (active).

Consider `O=C(N/N=C/c1cccc(F)c1)c1csc2c1CCCC2`, for which the AC50 is 4.47 µM (active).

The record behind these values is PubChem BioAssay AID1851 (National Center for Advancing Translational Sciences (NCATS), 2009).
